Results filed as inconclusive are left out. Active and inactive are the calls of the source. Unless noted, calls follow the shape of the dose curve; as a rule, active = well fitted curve in the direction sought with a large enough effect in the repeat runs; inconclusive = weak or mixed curves; inactive = no such curve, though single readings can be large; an effect the other way counts as inactive or inconclusive.
Experiments:
[1] = qHTS assay for small molecule agonists of the p53 signaling pathway (AID 651631; calls by dose curve; also: nearly all actives have a fitted effect of over 15% in size)
How it was run: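 HCT-116 cells carrying a beta-lactamase reporter under p53 response elements were dosed with compound for 16 h at 37 °C. LiveBLAzer B/G FRET substrate was then added for 2 h at room temperature, and fluorescence intensity was read to detect pathway agonism.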

[2] = qHTS assay for small molecules that induce genotoxicity in human embryonic kidney cells expressing luciferase-tagged ATAD5 (AID 651632); also: nearly all actives have a fitted effect of over 15% in size
How it was run: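 Test compounds were delivered by pin tool onto HEK293T reporter cells (2,000/well) expressing ATAD5 fused to luciferase. After 16 hr at 37C, 5% CO2, Amplite was added for 30 min at room temperature and luminescence was measured.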

[3] = qHTS assay for small molecule agonists of the p53 signaling pathway - cell viability (AID 651633; calls by dose curve;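 also: p53RE-bla HCT reporter cells with a stable beta-lactamase p53 reporter; series mostly up to about 83 µM; nearly all actives have a fitted effect of over 30% in size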)
How it was run: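 p53RE-bla cells were treated with compound for 16 hours at 37 C. Cytotoxicity was then measured as CellTiter-Glo luminescence after 30 min at room temperature.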

[4] = qHTS assay for small molecules that induce genotoxicity in human embryonic kidney cells expressing luciferase-tagged ATAD5 - cell viability (AID 651634; calls by dose curve; also: nearly all actives have a fitted effect of over 25% in size)
How it was run: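 Quantitative high-throughput format. HEK293T cells expressing ATAD5 fused to luciferase were plated at 2,000 cells/well and treated 15.5 hr with compound versus DMSO. Viability was determined by fluorescent live-cell protease substrate, 30 min at 37C.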

[5] = qHTS assay for small molecule disruptors of the mitochondrial membrane potential - cell viability (AID 720634; calls by dose curve;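 also: human HepG2 liver cancer cells; series mostly up to about 83 µM; nearly all actives have a fitted effect of over 20% in size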)
How it was run: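 Same-well counter-screen: following the MMP dye addition, CellTiter-Glo was added to 1 hr compound-treated HepG2 cells and luminescence read after 30 min at room temperature.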

[6] = qHTS assay for small molecule disruptors of the mitochondrial membrane potential (AID 720635)
How it was run: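 HepG2 cells exposed to compound 1 hr at 37C, then Mito-MPS dye 30 min. Ratio read of aggregate (540/590 nm) versus monomer (490/535 nm) fluorescence.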

[7] = qHTS assay to test for compound auto fluorescence at 590 nm (red) in HepG2 cells (AID 720674)
How it was run: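 Fluorescence at 590 nm emission following 540 nm excitation was recorded from HepG2 wells one hour after compound transfer, with DMSO-only wells as vehicle and Rose Bengal sodium equivalency as the scale.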

[8] = qHTS assay to test for compound auto fluorescence at 535 nm (green) in HepG2 cells (AID 720675)
[9] = qHTS assay to test for compound auto fluorescence at 460 nm (blue) in HEK293 cells (AID 720678)
How it was run: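 Blue read-out at excitation 405 nm and emission 460 nm follows overnight compound exposure of HEK293 cells at 37C in 5% CO2. Activity is given as auto fluorescence equivalency to triamterene.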

[10] = qHTS assay to test for compound auto fluorescence at 590 nm (red) in HEK293 cells (AID 720679)
How it was run: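 Red channel, Ex/Em 540/590nm; signal expressed as equivalency to Rose Bengal sodium. HEK293, 2,000 cells/well, 10% dialyzed FBS; 23 nL compound pinned after 4-5 hr attachment; overnight 37C/5% CO2 before reading.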

[11] = qHTS assay to test for compound auto fluorescence at 535 nm (green) in HEK293 cells (AID 720680)
[12] = qHTS assay to test for compound auto fluorescence at 460 nm (blue) in HEK293 cell free culture (AID 720681)
How it was run: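 Compounds were added to cell-free DMEM with 10% FBS and fluorescence read directly. The blue channel used 405 nm excitation and 460 nm emission, with triamterene as the reference fluorophore.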

[13] = qHTS assay to test for compound auto fluorescence at 535 nm (green) in HEK293 cell free culture (AID 720682)
How it was run: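 Green-label autofluorescence (485 nm excitation, 535 nm emission) measured on compound added to cell-free culture medium (DMEM, 10% FBS). Output is expressed relative to fluorescein.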

[14] = qHTS assay to test for compound auto fluorescence at 590 nm (red) in HEK293 cell free culture (AID 720683)
How it was run: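 Cell-free wells of DMEM with 10% FBS received compound, and intrinsic fluorescence was read at excitation/emission 540/590 nm. Values expressed as equivalence to Rose Bengal sodium.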

[15] = qHTS assay to test for compound auto fluorescence at 590 nm (red) in HepG2 cell free culture (AID 720684)
How it was run: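 Rose Bengal sodium served as the reference for red signal. Test compounds were dispensed into serum-containing MEM (10% FBS) without cells, and plates were read at 540/590 nm.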

[16] = qHTS assay to test for compound auto fluorescence at 460 nm (blue) in HepG2 cell free culture (AID 720685)
How it was run: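 Cell-free plates of MEM plus 10% FBS received 23 nL compound or DMSO vehicle; blue-channel (405/460 nm) intensity scored against triamterene as reference fluorophore.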

[17] = qHTS assay to test for compound auto fluorescence at 535 nm (green) in HepG2 cell free culture (AID 720686)
[18] = qHTS assay to test for compound auto fluorescence at 460 nm (blue) in HepG2 cells (AID 720687)
How it was run: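 HepG2 cells in MEM with 10% FBS, attached overnight at 37 C, were exposed to compound or DMSO for 1 hr at 37 C, 5% CO2. Blue fluorescence was read at 405/460 nm, with triamterene as reference fluorophore.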

[19] = target: Glucocorticoid receptor (Homo sapiens) (UniProt P04150); experiment: qHTS assay to identify small molecule agonists of the glucocorticoid receptor (GR) signaling pathway (AID 720691; active = well fitted activation curve with a large enough effect in the signal ratio in the repeat runs, not every such curve was filed as active; the % refers to the signal ratio)
How it was run: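 A HeLa cervical cancer line expressing GR and a glucocorticoid response element-driven beta-lactamase gene is treated with compounds for 18 h; LiveBLAzer B/G FRET substrate is then applied and fluorescence read.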

[20] = target: Glucocorticoid receptor (Homo sapiens) (UniProt P04150); experiment: qHTS assay to identify small molecule antagonists of the glucocorticoid receptor (GR) signaling pathway (AID 720692; active = well fitted inhibition curve with a large enough effect in the signal ratio in the repeat runs, not every such curve was filed as active; the % refers to the signal ratio)
How it was run: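 GRE-bla HeLa line, dex-stimulated (5 nM final). Compound exposure 18 h, 37 C. Beta-lactamase FRET read after 2 h RT substrate.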
% is scaled to controls: 0 for no effect and ±100 for the full control effect.

Glucocorticoid receptor (Homo sapiens), sequence (P04150 whole entry, looked up): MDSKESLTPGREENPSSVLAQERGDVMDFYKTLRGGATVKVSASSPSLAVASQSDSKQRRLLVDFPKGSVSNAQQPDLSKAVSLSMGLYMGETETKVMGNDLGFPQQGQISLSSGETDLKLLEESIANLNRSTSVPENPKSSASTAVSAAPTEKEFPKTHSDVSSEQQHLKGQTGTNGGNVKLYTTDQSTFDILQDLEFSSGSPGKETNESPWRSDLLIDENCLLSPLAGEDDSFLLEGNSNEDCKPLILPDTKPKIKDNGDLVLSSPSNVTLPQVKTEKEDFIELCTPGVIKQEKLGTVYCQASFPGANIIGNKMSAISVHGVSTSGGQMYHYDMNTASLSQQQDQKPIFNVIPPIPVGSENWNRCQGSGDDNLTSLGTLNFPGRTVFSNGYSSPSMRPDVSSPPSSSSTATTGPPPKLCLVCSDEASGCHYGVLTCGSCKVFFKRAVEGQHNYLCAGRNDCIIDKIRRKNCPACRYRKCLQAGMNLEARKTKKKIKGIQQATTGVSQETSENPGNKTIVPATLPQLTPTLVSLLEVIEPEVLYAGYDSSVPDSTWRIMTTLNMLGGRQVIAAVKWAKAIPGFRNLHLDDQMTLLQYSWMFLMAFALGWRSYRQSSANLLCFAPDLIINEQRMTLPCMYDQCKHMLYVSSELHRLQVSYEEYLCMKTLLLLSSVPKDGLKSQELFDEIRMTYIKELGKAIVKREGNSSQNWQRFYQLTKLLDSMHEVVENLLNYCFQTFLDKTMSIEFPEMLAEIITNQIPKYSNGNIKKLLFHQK

C=C(C)c1ccccc1
inactive: Potency [1] | Potency [2] | Potency [3] | Potency [4] | outcome [5] | Potency [6] | outcome [7] | outcome [8] | Potency [9] | outcome [10] | outcome [11] | Potency [12] | outcome [13] | outcome [14] | outcome [15] | Potency [16] | outcome [17]

CCC1CCC(CCC(=O)O)C1 (stereo not drawn)
inactive: Potency [1] | Potency [2] | Potency [3] | Potency [4] | outcome [5] | Potency [6] | outcome [7] | outcome [8] | Potency [9] | outcome [10] | outcome [11] | Potency [12] | outcome [13] | outcome [14] | outcome [15] | Potency [16] | outcome [17] | Potency [18] | Potency [19]

CC(CO)(CO)C(=O)O
inactive: Potency [1] | Potency [2] | Potency [3] | Potency [4] | outcome [5] | Potency [6] | outcome [7] | outcome [8] | Potency [9] | outcome [10] | outcome [11] | Potency [12] | outcome [13] | outcome [14] | outcome [15] | Potency [16] | outcome [17] | Potency [18]

Nc1ccn([C@H]2CS[C@@H](CO)O2)c(=O)n1
inactive: Potency [1] | Potency [2] | Potency [3] | Potency [4] | outcome [5] | Potency [6] | outcome [7] | outcome [8] | Potency [9] | outcome [10] | outcome [11] | Potency [12] | outcome [13] | outcome [14] | outcome [15] | Potency [16] | outcome [17] | Potency [18] | Potency [19] | Potency [20]

Cc1c[nH]c2ccccc12
inactive: Potency [1] | Potency [2] | Potency [3] | Potency [4] | outcome [5] | Potency [6] | outcome [8] | Potency [9] | outcome [10] | outcome [11] | Potency [12] | outcome [13] | outcome [14] | outcome [15] | Potency [16] | outcome [17] | Potency [18] | Potency [19] | Potency [20]

C=C(C)C(=O)OCCC(F)(F)C(F)(F)C(F)(F)C(F)(F)C(F)(F)C(F)(F)F
inactive: Potency [1] | Potency [2] | Potency [3] | Potency [4] | outcome [5] | Potency [6] | outcome [7] | outcome [10] | outcome [11] | Potency [12] | outcome [13] | outcome [14] | outcome [15] | Potency [16] | outcome [17] | Potency [18] | Potency [19] | Potency [20]

COC(CC(C)CCCC(C)(C)O)OC (stereo not drawn)
inactive: Potency [1] | Potency [2] | Potency [3] | Potency [4] | outcome [5] | Potency [6] | outcome [7] | outcome [8] | Potency [9] | outcome [10] | outcome [11] | Potency [12] | outcome [13] | outcome [14] | outcome [15] | Potency [16] | outcome [17] | Potency [18] | Potency [20]

CCC(=O)OCc1ccc(OC)cc1
inactive: Potency [1] | Potency [2] | Potency [3] | Potency [4] | outcome [5] | Potency [6] | outcome [7] | outcome [8] | Potency [9] | outcome [11] | Potency [12] | outcome [13] | outcome [14] | outcome [15] | Potency [18] | Potency [19] | Potency [20]

CC(C)Cc1ccc(CC(=O)O)cc1
inactive: Potency [1] | Potency [2] | Potency [3] | Potency [4] | outcome [5] | Potency [6] | outcome [7] | outcome [8] | Potency [9] | outcome [10] | outcome [11] | Potency [12] | outcome [13] | outcome [14] | outcome [15] | outcome [17] | Potency [18] | Potency [20]

O=c1[nH]c2cc(C(F)(F)F)c(N3CCOCC3)cc2n(CP(=O)(O)O)c1=O
inactive: Potency [1] | Potency [2] | Potency [3] | Potency [4] | outcome [5] | Potency [6] | outcome [7] | outcome [8] | outcome [10] | outcome [11] | Potency [12] | outcome [13] | outcome [14] | outcome [15] | Potency [16] | outcome [17] | Potency [18] | Potency [19] | Potency [20]

CCCC(=O)OC(=O)CCC
inactive: Potency [1] | Potency [2] | Potency [3] | Potency [4] | outcome [5] | Potency [6] | outcome [7] | outcome [8] | Potency [9] | outcome [11] | Potency [12] | outcome [13] | outcome [14] | outcome [15] | Potency [16] | outcome [17]

CC(O)Cn1cnc2c1c(=O)n(C)c(=O)n2C (stereo not drawn)
inactive: Potency [1] | Potency [2] | Potency [3] | Potency [4] | outcome [5] | Potency [6] | fluorescence, relative to Rose Bengal [7] -0.388% [at 18.6 µM] | fluorescence, % of triamterene [9] -0.0145% [at 18.6 µM] | fluorescence, % of fluorescent control [10] 0.0437% [at 18.6 µM] | fluorescence, % of fluorescent control [12] -0.136% [at 18.6 µM] | activity change [13] -0.0176% [at 18.6 µM] | fluorescence, % of fluorescent control [14] 0.243% [at 18.6 µM] | fluorescence, % of Rose Bengal [15] -0.131% [at 18.6 µM] | fluorescence, % of fluorescent control [16] -0.0952% [at 18.6 µM] | fluorescence, % of fluorescein control [17] -0.0191% [at 18.6 µM] | fluorescence, % of fluorescent control [18] 0.0234% [at 18.6 µM]

COc1ccc(C(=O)NCc2ccc(OCCN(C)C)cc2)cc1OC
inactive: Potency [1] | Potency [2] | Potency [3] | Potency [4] | outcome [5] | Potency [6] | outcome [7] | outcome [8] | Potency [9] | outcome [10] | outcome [11] | Potency [12] | outcome [13] | outcome [14] | outcome [15] | Potency [16] | outcome [17] | Potency [18] | Potency [19] | Potency [20]

CC(C)(O)CCc1ccccc1
inactive: Potency [1] | Potency [2] | Potency [3] | Potency [4] | outcome [5] | Potency [6] | outcome [7] | outcome [8] | Potency [9] | outcome [10] | outcome [11] | Potency [12] | outcome [13] | outcome [14] | outcome [15] | Potency [16] | Potency [18]

Source: PubChem BioAssay (Tox21)
